Our source for the potency estimated from few doses values is paper PMC11062922 (Nature Chemical Biology, 2023).

Common to all, as to set-up: species or system human, MV4-11 + K-562 + COLO205 + SK-N-BE2 + OVCAR-8
The subject of one assay is ACVR1B. The note with it: read-out: apparent Kd; compound concentrations:100 nM and 1000 nM (sheet 'Samples'); n = 1.
The next assay concerns GAK. The note with it: read-out: apparent Kd, n = 1.
The next assay concerns NQO2. The following applies: read-out: apparent Kd; compound concentrations:100 nM and 1000 nM (sheet 'Samples'); n = 1.
For the next assay, the system named is PRKD2. The following applies: read-out: apparent Kd; compound concentrations:100 nM and 1000 nM (sheet 'Samples'); n = 1.
The test system of another assay is PRKD3. The following applies: read-out: apparent Kd; compound concentrations:100 nM and 1000 nM (sheet 'Samples'); n = 1.
A further assay relates to RIPK2. The note with it: read-out: apparent Kd, n = 1.
The subject of the next assay is TGFBR1. The note with it: read-out: apparent Kd; compound concentrations:100 nM and 1000 nM (sheet 'Samples'); n = 1.
The test system of the next assay is TGFBR2. The note with it: read-out: apparent Kd; compound concentrations:100 nM and 1000 nM (sheet 'Samples'); n = 1.
In a further assay the test system is TNIK. The note with it: read-out: apparent Kd; compound concentrations:100 nM and 1000 nM (sheet 'Samples'); n = 1.
The next assay deals with ZAK. The following applies: read-out: apparent Kd; compound concentrations:100 nM and 1000 nM (sheet 'Samples'); n = 1.
In another assay the test system is ACVR2B. The note with it: read-out: apparent Kd, n = 1.
The test system of the next assay is BCR. The note with it: read-out: apparent Kd; compound concentrations: 100 nM and 1000 nM (sheet 'Samples'), CATDS: 0.13309110379765501; n = 1.
In the next assay the test system is EPHA1. The note with it: read-out: apparent Kd; compound concentrations: 100 nM and 1000 nM (sheet 'Samples'), CATDS: 0.10065713248800801; n = 1.
For a further assay, the system named is PTK6. The note with it: read-out: apparent Kd; compound concentrations: 100 nM and 1000 nM (sheet 'Samples'), CATDS: 9.8392012299874307E-2; n = 1.
The subject of a further assay is RET. The following applies: read-out: apparent Kd; compound concentrations: 100 nM and 1000 nM (sheet 'Samples'), CATDS: 0.106923709019676; n = 1.
A further assay has as its system RIPK3. The note with it: read-out: apparent Kd; compound concentrations: 100 nM and 1000 nM (sheet 'Samples'), CATDS: 7.5580251546270003E-2; n = 1.
The next assay relates to SIK2. The note with it: read-out: apparent Kd; compound concentrations: 100 nM and 1000 nM (sheet 'Samples'), CATDS: 0.152739498183388; n = 1.
The subject of another assay is MAP3K1. The note with it: read-out: apparent Kd; compound concentrations:100 nM and 1000 nM (sheet 'Samples'); n = 1.
The test system of another assay is SLK. The following applies: read-out: apparent Kd; compound concentrations:100 nM and 1000 nM (sheet 'Samples'); n = 1.
In a further assay the test system is STK10. The note with it: read-out: apparent Kd; compound concentrations:100 nM and 1000 nM (sheet 'Samples'); n = 1.
The next assay relates to PIP4K2C. The note with it: read-out: apparent Kd; compound concentrations: 100 nM and 1000 nM (sheet 'Samples'), CATDS: 0.38663089306687698; n = 1.
A further assay deals with TESK2. The note with it: read-out: apparent Kd; compound concentrations:100 nM and 1000 nM (sheet 'Samples'); n = 1.
Where [1] appears, read: compound concentrations:100 nM and 1000 nM (sheet 'Samples').

The structures appear in SMILES notation. Where two headings read alike, the source gives them in different places.

`c1ccc(-c2n[nH]cc2-c2ccnc(-c3ccc(OCCN4CCOCC4)cc3)c2)nc1` [GW695874X]: the potency estimated from few doses in the assay with ACVR1B was 51.4 nM; with GAK (setting [1]), 432 nM; in the assay with NQO2, 256 nM; in the assay with PRKD2, 648 nM; in the assay with PRKD3, 1460 nM; with RIPK2 (setting [1]) it was 774 nM. Besides, the potency estimated from few doses with TGFBR1 is 27.7 nM; in the assay with TGFBR2, 758 nM; in the assay on TNIK, 1170 nM; with ZAK it was 2090 nM.
Turning to `Fc1cc(Cl)ccc1Nc1ccnc2cc(-c3ccc(CN4CCCCC4)o3)ccc12` [GW560116X], the potency estimated from few doses with ACVR2B (compound concentrations: 100 nM and 1000 nM (sheet 'Samples'), CATDS: 8.5008478980750105E-2) was 1080 nM; with BCR it was 359 nM; with EPHA1, 670 nM; in the assay with GAK (compound concentrations: 100 nM and 1000 nM (sheet 'Samples'), CATDS: 0.10209993083840201), 646 nM; in the assay with PTK6, 710 nM; in the assay with RET, 577 nM. For the same molecule, the potency estimated from few doses in the assay with RIPK2 (compound concentrations: 100 nM and 1000 nM (sheet 'Samples'), CATDS: 0.37039480382744999) was 69.3 nM; with RIPK3, 1650 nM; in the assay on SIK2, 276 nM.
`C[C@@H](Oc1cc(-n2cnc3cc(-c4ccnc(N5CCN(C)CC5)c4)ccc32)sc1C(N)=O)c1ccccc1Cl` [GSK641502A]: the potency estimated from few doses in the assay with ACVR2B (setting [1]) is 732 nM; in the assay with MAP3K1 it was 603 nM; in the assay with SLK, 1940 nM; in the assay on STK10, 1120 nM.
In the case of `c1ccc(-c2n[nH]cc2-c2ccnc(-c3ccc(OCCn4ccnc4)cc3)c2)nc1` [GW711782X], the potency estimated from few doses in the assay with ACVR1B was 245 nM; in the assay with GAK (setting [1]), 1350 nM; with NQO2, 71.1 nM; in the assay on PRKD2, 2160 nM; in the assay with RIPK2 (setting [1]), 801 nM; in the assay with TGFBR1, 82 nM. In addition, the potency estimated from few doses in the assay on TGFBR2 was 719 nM; with TNIK, 873 nM.
Regarding `Cl.NC(=O)c1cccc(Nc2nccc(Nc3cccc(F)c3)n2)c1` [GW759710A], the potency estimated from few doses in the assay on ACVR2B (compound concentrations: 100 nM and 1000 nM (sheet 'Samples'), CATDS: 0.70743681093709798) was 450 nM; in the assay on PIP4K2C, 1730 nM.
In the case of `Cl.c1ccc(-c2n[nH]cc2-c2ccnc(-c3ccc(CN4CCOCC4)cc3)c2)nc1` [GW776245A], the potency estimated from few doses with ACVR1B was 335 nM; with NQO2, 243 nM; in the assay on RIPK2 (setting [1]) it was 1080 nM; with TESK2, 1580 nM; in the assay on TGFBR1 it was 51.8 nM; in the assay with TGFBR2 it was 1230 nM.
